Laboratory results as given in PubChem BioAssay AID624330 (Southern Research Specialized Biocontainment Screening …, 2012).
The campaign covered roughly 340,000 compounds. About 2,100 (0.62%) were called active.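 How the source made its calls: active means first-screen hits whose inhibition reached a set limit at any dose in the follow-up dose series; inconclusive means inhibition above the set first-screen limit but never retested; inactive means the rest.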 Not all results are given here. Entries with a potency or affinity are not part of this list.

Biological target: Rac GTPase-activating protein 1 (Homo sapiens) (UniProt Q9H0H5)
Test: blockers of MgcRacGAP-driven Rac1 GTP hydrolysis – biochemical, ADP Hunter fluorescence, primary and confirmatory, confirmation (AID 624330);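 further: fluorescence reports GDP produced by GAP-driven GTP hydrolysis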
Conditions: MgcRacGAP-stimulated Rac1 GTP hydrolysis, at 30 µM, stronger effect = higher value, GST-tagged Rac1 F28L mutant substrate

Rac GTPase-activating protein 1 (Homo sapiens), sequence (Q9H0H5 whole entry, looked up): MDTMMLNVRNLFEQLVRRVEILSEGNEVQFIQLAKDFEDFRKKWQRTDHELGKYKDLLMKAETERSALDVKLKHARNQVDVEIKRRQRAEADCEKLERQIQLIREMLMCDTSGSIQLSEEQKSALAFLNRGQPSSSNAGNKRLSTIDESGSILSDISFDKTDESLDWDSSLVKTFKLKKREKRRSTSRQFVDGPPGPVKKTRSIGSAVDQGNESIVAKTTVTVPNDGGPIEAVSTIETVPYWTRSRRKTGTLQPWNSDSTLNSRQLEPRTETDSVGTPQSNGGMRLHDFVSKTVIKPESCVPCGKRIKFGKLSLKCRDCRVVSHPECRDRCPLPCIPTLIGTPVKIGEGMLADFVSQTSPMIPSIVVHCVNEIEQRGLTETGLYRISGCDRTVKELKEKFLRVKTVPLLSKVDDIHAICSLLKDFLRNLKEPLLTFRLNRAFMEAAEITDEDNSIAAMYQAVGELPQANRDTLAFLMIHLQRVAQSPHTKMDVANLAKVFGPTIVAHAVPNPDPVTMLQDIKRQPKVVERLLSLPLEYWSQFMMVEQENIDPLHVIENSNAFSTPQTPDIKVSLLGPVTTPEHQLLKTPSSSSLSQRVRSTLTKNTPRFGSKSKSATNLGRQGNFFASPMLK

inhibition, inactive:
O=C(CN1CCOc2ccccc21)NCc1ccccc1 -7.36%
O=C(N/N=C\c1ccccn1)C1COc2cc3ccccc3cc2O1 (stereo not given) 15.9%
CN1/C(=C/C2CC(=O)NC2=O)C(C)(C)c2ccccc21 (stereo not given) 6.09%
O=c1oc2c(CN3CCCCC3)c(O)ccc2c2c1CCCC2 -1.27%
COc1ccc(-c2noc(CCC(=O)NCCCN3CCC(C)CC3)n2)cc1 8.68%
O=C(COc1ccc(S(=O)(=O)N2CCCC2)cc1)N1CCN(c2ccccc2F)CC1 3.38%
CCN(Cc1ccncc1)C(=O)c1ccc2c(c1)S(=O)(=O)c1ccccc1C2=O -39.1%
CCC1=NN2C(=N)/C(=C\c3ccc(SCc4ccco4)o3)C(=O)N=C2S1 45.8%
CCCC1=NN2C(=N)/C(=C\c3ccc(SCc4ccco4)o3)C(=O)N=C2S1 60.1%
CCOc1cc(/C=C2\C(=N)N3N=C(S(C)(=O)=O)SC3=NC2=O)ccc1OCCOc1cccc(OC)c1 12.1%
C=CCOc1ccc(/C=C2\C(=N)N3N=C(S(=O)(=O)CC)SC3=NC2=O)cc1OC -6.72%
CC1=CN2C(=N)/C(=C/c3ccco3)C(=O)N=C2S1 5.23%
COc1cc(/C=C2/C(=N)N3C=CSC3=NC2=O)ccc1OCCCOc1cc(C)ccc1C 4.39%
CCOc1cc(/C=C2\C(=N)N3N=C(S(=O)(=O)CC)SC3=NC2=O)ccc1OC(=O)c1ccco1 26.5%
CCS(=O)(=O)C1=NN2C(=N)/C(=C\c3ccc(OC(=O)c4ccco4)c(OC)c3)C(=O)N=C2S1 30.5%
CCC(=O)Nc1cc(-c2nn(C)c(=O)c3ccccc23)ccc1N1CCOCC1 1.97%
Cc1csc(SC(C)C(=O)NCc2ccc3c(c2)OCO3)n1 (stereo not given) 6%
Cc1ncc(C[n+]2csc(CCOC(=O)C34CC5CC(CC(C5)C3)C4)c2C)c(N)n1 1.84%
CCOc1ccccc1OCC(=O)Nc1cc(S(=O)(=O)N2CCCCC2)ccc1OC 10.7%
Cn1c(Cc2ccccc2)nnc1SCc1nc2ccccc2c(=O)[nH]1 0.95%
COCC(=O)N1CCC(Oc2ccc(C(=O)N(C)Cc3nccs3)cc2)CC1 3.05%
CSc1ccccc1NC(=O)c1cccc(S(=O)(=O)N2CCN(C)CC2)c1 2.55%
C[C@H]1CCCCO[C@@H](CN(C)S(=O)(=O)c2ccc(F)cc2)[C@@H](C)CN([C@@H](C)CO)C(=O)c2cc(NC(=O)Nc3ccc4c(c3)OCO4)ccc2O1 9.48%
CCN(CC)CCCNC(=S)N1CCn2c(nc3ccccc32)C1 6.61%
O=C(NCC1CCCO1)c1cc([N+](=O)[O-])ccc1Cl (stereo not given) 2.41%
O=C(CC1CCCC1)NNC(=O)c1ccc(Br)cc1 10.1%
CC1=NN(c2ccc(Br)cc2)C(=O)/C1=C/c1ccc(-c2ccccc2C(=O)O)o1 7.93%
CC1=NOC(=O)/C1=C/c1ccc(-c2ccc(Cl)cc2)o1 13%
CC1=NOC(=O)/C1=C\c1ccc(-c2cccc(Cl)c2)o1 12.5%
CC1=NN(c2ccc(Cl)c(C(=O)O)c2)C(=O)/C1=C\c1ccc(-c2ccc(C(=O)O)cc2)o1 20.6%
CC(=O)NCC1CCCN(Cc2cn(-c3ccccc3)nc2-c2ccc3c(c2)OCO3)C1 (stereo not given) -2.78%
COc1cccc(/C=N/NC(=O)CNC(=O)c2ccco2)c1O 13.1%
O=C(CNC(=O)c1ccco1)N/N=C/c1ccc(O)c([N+](=O)[O-])c1 1.55%
COc1cc(/C=N/NC(=O)c2cccs2)ccc1O 9.66%
COc1ccc(/C=N/NC(=O)CNC(=O)c2cccs2)cc1 2.55%
O=S(=O)(c1cccc(S(=O)(=O)N2CCCC2)c1)N1CCCCC1 -4.65%
O=C(COC(=O)/C=C/c1cccc(C(F)(F)F)c1)NC(c1ccccc1)c1ccccc1 -0.08%
Cc1oc2ccccc2c1-c1cn2c(n1)SCC2 18.1%
COC(=O)c1[nH]c(C)c(/C(O)=C2\C(=O)C(=O)N(CCN(C)C)C2c2ccccc2OC)c1C (stereo not given) -0.13%
CC(C)(C)OC(=O)NCC(=O)NCC(=O)OCc1ccccc1 4.89%
CC1(c2cccc(Br)c2)NC(=O)N(CC(=O)Nc2ccc3c(c2)OCO3)C1=O (stereo not given) 8.04%
NS(=O)(=O)c1ccc(CCNCc2cc(Br)ccc2OCc2ccccc2F)cc1 1.51%
COCC1CCCCN1Cc1cn[nH]c1-c1ccc(OC)cc1OC (stereo not given) -6.12%
CC(NC(=O)COC(=O)c1cc(=O)c2ccccc2o1)c1ccccc1 (stereo not given) 2.31%
COc1ccc(/C=C/CN2CCC(Oc3ccc(C(=O)N4CCCCC4)cc3)CC2)cc1 7.82%
COc1cccc(CN2CCC(CO)(CC3CCCCO3)CC2)c1 (stereo not given) 10.7%
OCC1(CC2CCCCO2)CCN(C/C=C/c2ccccc2)CC1 (stereo not given) 1.66%
COc1ccccc1/C=C/CN1CCC(Oc2ccc(C(=O)N3CCCC3)cc2)CC1 7.28%
O=C(NCC1CCCO1)c1ccccc1-c1nc(-c2ccc(Cl)cc2)no1 (stereo not given) 10.3%
CC(C)(C)NC(=O)NC(=O)CSc1nnc(-c2ccccc2F)n1N 11.7%
CC1(C)CC(O)C(C(O)c2cccc([N+](=O)[O-])c2)C(C)(C)N1 (stereo not given) -4.29%
COC(=O)C1=C(C)N(Cc2ccco2)C(=O)/C1=C\c1ccc([N+](=O)[O-])cc1 40.1%
COC(=O)C1=C(C)N(Cc2ccc(C)cc2)C(=O)/C1=C\c1ccc(O)c(OC)c1 -0.65%
COC(=O)C1=C(C)N(CCc2ccc(OC)c(OC)c2)C(=O)/C1=C\c1ccc(O)cc1 27.5%
CCOc1cc(/C=C2\C(=O)N(Cc3ccc(C)cc3)C(C)=C2C(=O)OC)ccc1O 13.1%
